Assay [1] is described as follows: qHTS assay to identify small molecule agonists of the peroxisome proliferator-activated receptor delta (PPARd) signaling pathway - cell viability counter screen (AID 743211). Also: nearly all actives have a fitted effect of over 55% in size. Also: potency is read from the fitted curve at half-maximal effect. To be noted: PPARd-bla HEK293H viability, CellTiter-Glo luminescence, 17 h; series mostly up to 62.6 µM. The essentials: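 qHTS cell viability: PPARd-bla HEK293H; 17 h cpd, 37C; CellTiter-Glo, luminescence at 30 min RT.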
(qHTS replaces the single test concentration by a dilution series.)

Assay [2] in a line: qHTS assay to identify small molecule antagonists of the peroxisome proliferator-activated receptor delta (PPARd) signaling pathway - cell viability counter screen (AID 743213). Also: nearly all actives have a fitted effect of over 50% in size. Also: potency is read from the fitted curve at half-maximal effect. The conditions noted are these: PPARd-bla HEK293H viability, CellTiter-Glo luminescence, 17 h; series mostly up to 62 µM. The method, boiled down: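 Luminescence from CellTiter-Glo, added after the bla read and incubated 30 min at room temperature, gives viability of HEK293H PPARd-bla cells exposed to compounds for 17 h at 37 C with 300 nM L165041.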

The target of assay [3] is Bile acid receptor (Homo sapiens) (UniProt Q96RI1). Nature of the assay: qHTS assay to identify small molecule antagonists of the farnesoid-X-receptor (FXR) signaling pathway (AID 743217; active = well fitted inhibition curve with a large enough effect in the signal ratio in the repeat runs, not every such curve was filed as active; the % refers to the signal ratio; also: potency is read from the fitted curve at half-maximal effect). The conditions noted are these: HEK293T FXR-UAS-bla, beta-lactamase ratio, CDCA-stimulated, 16 h; series mostly up to 62.6 µM. The method, boiled down:
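Test compounds are pin-transferred onto FXR-bla HEK 293T cells, then chenodeoxycholic acid is added at 50 uM final. After 16 h at 37 °C, LiveBLAzer B/G substrate is applied for 2 h at room temperature and fluorescence read.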

Assay [4] in a line: qHTS assay to identify small molecule agonists of the farnesoid-X-receptor (FXR) signaling pathway - cell viability counter screen (AID 743218). Also: nearly all actives have a fitted effect of over 45% in size. Also: potency is read from the fitted curve at half-maximal effect. The conditions noted are these: FXR-bla HEK293T viability, CellTiter-Glo luminescence, 16 h; series mostly up to 62.6 µM. The method, boiled down: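 Quantitative HTS counter screen measuring ATP-based viability via CellTiter-Glo luminescence in HEK 293T cells carrying a UAS-driven beta-lactamase reporter, after 16 h compound exposure at 37 C.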

In assay [5] the target is Bile acid receptor (Homo sapiens) (UniProt Q96RI1). Nature of the assay: qHTS assay to identify small molecule agonists of the farnesoid-X-receptor (FXR) signaling pathway (AID 743220; active = well fitted activation curve with a large enough effect in the signal ratio in the repeat runs, not every such curve was filed as active; the % refers to the signal ratio). To be noted: HEK293T FXR-UAS-bla, beta-lactamase FRET ratio, 16 h; series mostly up to 62.6 µM. The essentials: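 FXR-UAS-bla HEK 293T cells carrying a UAS-driven beta-lactamase reporter were plated for 5 h at 37C/5% CO2, then exposed to DMSO-dissolved Tox21 10K compounds for 16 h at 37C. A LiveBLAzer B/G FRET substrate was loaded for 2 h at room temperature before fluorescence reading.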

Assay [6] is described as follows: qHTS assay to identify small molecule antagonists of the farnesoid-X-receptor (FXR) signaling pathway - cell viability counter screen (AID 743221; active = well fitted cell-killing curve with a large enough effect in the repeat runs, not every such curve was filed as active; also: nearly all actives have a fitted effect of over 50% in size; also: potency is read from the fitted curve at half-maximal effect). The conditions noted are these: FXR-bla HEK293T viability, CellTiter-Glo luminescence, 16 h; series mostly up to 62.6 µM. The essentials: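 After a 5 h settling period, FXR-bla HEK 293T cells receive compound and chenodeoxycholic acid (50 uM final) and incubate 16 h at 37 C; CellTiter-Glo luminescence, read after 30 min at room temperature, reports cell viability.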

Assay [7] addresses Vitamin D3 receptor (Homo sapiens) (UniProt P11473). In words: qHTS assay to identify small molecule antagonists of the vitamin D receptor (VDR) signaling pathway (AID 743223; active = well fitted inhibition curve with a large enough effect in the signal ratio in the repeat runs, not every such curve was filed as active; the % refers to the signal ratio; also: potency is read from the fitted curve at half-maximal effect). The conditions noted are these: VDR-UAS-bla HEK293T, beta-lactamase FRET ratio, 16 h; series mostly up to 61 µM. The method, boiled down: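 Reporter line VDR-bla; stimulus 1alpha,25-(OH)2 vitamin D3, 3 nM final; compound co-addition, 16 h 37C/5% CO2; LiveBLAzer B/G substrate 2 h RT; fluorescence intensity.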

The nature of assay [8]: qHTS assay to identify small molecule agonists of the vitamin D receptor (VDR) signaling pathway - cell viability counter screen (AID 743224). Also: nearly all actives have a fitted effect of over 50% in size. Also: potency is read from the fitted curve at half-maximal effect. To be noted: VDR-bla HEK293T viability, CellTiter-Glo luminescence, 16 h; series mostly up to 62.6 µM. The essentials:
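CellTiter-Glo viability readout on VDR-bla cells, measured after 16 h of compound treatment at 37C in the same wells.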

A short description of assay [9]: qHTS assay to identify small molecule antagonists of the vitamin D receptor (VDR) signaling pathway - cell viability counter screen (AID 743225). Also: nearly all actives have a fitted effect of over 50% in size. Also: potency is read from the fitted curve at half-maximal effect. The conditions noted are these: VDR-bla HEK293T viability, CellTiter-Glo luminescence, 16 h; series mostly up to 61 µM. The method, boiled down:
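Parallel cytotoxicity test: VDR-UAS-bla HEK 293T, 3 nM (final) 1-alpha,25-dihydroxyvitamin D3 with test compound, 16 h, 37C. Endpoint is CellTiter-Glo luminescence in the same wells.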

The nature of assay [10]: qHTS assay to identify small molecule agonists of the endoplasmic reticulum stress response signaling pathway (AID 1159516; active = well fitted activation curve with a large enough effect in the signal ratio in the repeat runs, not every such curve was filed as active; the % refers to the signal ratio; also: potency is read from the fitted curve at half-maximal effect). The conditions noted are these: ESRE-bla HeLa, ER stress beta-lactamase reporter, 5 h; series mostly up to 61 µM. The method, boiled down: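 Fluorescence at 460 and 530 nm (405 nm excitation) reports beta-lactamase from an ER stress response element in HeLa cells treated 5 hr at 37 C.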

Assay [11] can be described thus: qHTS assay to identify small molecule agonists of the endoplasmic reticulum stress response signaling pathway - cell viability counter screen (AID 1159517; calls by dose curve; also: nearly all actives have a fitted effect of over 50% in size; also: potency is read from the fitted curve at half-maximal effect). To be noted: ESRE-bla HeLa viability, CellTiter-Glo luminescence, 5 h; series mostly up to 61 µM. The essentials: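 Cytotoxicity of test compounds toward ESRE-bla HeLa cells was assessed after 5 hr exposure. The luminescent CellTiter-Glo signal was measured 30 min after reagent addition.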

Assay [12] addresses Nuclear receptor ROR-gamma (Homo sapiens) (UniProt P51449). Nature of the assay: qHTS assay to identify small molecule antagonists of the retinoid-related orphan receptor gamma (ROR-gamma) signaling pathway (AID 1159521; also: nearly all actives have a fitted effect of over 50% in size; also: potency is read from the fitted curve at half-maximal effect). The conditions noted are these: Tet-on RORgamma CHO cells, RORE-luciferase, 16 h; series mostly up to 92.4 µM. The essentials: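 Decreased RORE-driven luciferase luminescence indicates antagonism. Tet-on RORγ CHO cells received compound, then 1 uM final doxycycline 2 h later; signal read after 16 h incubation.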

Assay [13] can be described thus: qHTS assay to identify small molecule antagonists of the retinoid-related orphan receptor gamma (ROR-gamma) signaling pathway - cell viability counter screen (AID 1159520). Also: nearly all actives have a fitted effect of over 50% in size. Also: potency is read from the fitted curve at half-maximal effect. To be noted: Tet-on RORgamma CHO cells viability, ATP luminescence, 16 h; series mostly up to 92.4 µM. The method, boiled down:
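Tet-on ROR gamma CHO cells (1,000/well) were plated 4 hr, given compounds in DMSO for 2 hr at 37 C, then induced with 1 uM final doxycycline for 16 hr. Viability was read as ATP by CellTiter-Glo luminescence after 30 min.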

Assay [14] is described as follows: qHTS assay to identify small molecule agonists of the AP-1 signaling pathway - cell viability counter screen (AID 1159525; calls by dose curve; also: nearly all actives have a fitted effect of over 55% in size; also: potency is read from the fitted curve at half-maximal effect). The conditions noted are these: ME-180 AP-1-bla cells viability, ATP luminescence, 5 h; series mostly up to 76.8 µM. The essentials:
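Each titration point was normalised to DMSO and tetra n-octyl ammonium bromide controls. The read was Cell Titer Glo luminescence after 30 min at RT, following 5 h compound exposure of ME-180 AP-1-bla cells at 37 °C.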

The nature of assay [15]: qHTS assay to identify small molecule agonists of the AP-1 signaling pathway (AID 1159526; calls by dose curve). The conditions noted are these: ME-180 (cervical carcinoma) AP-1-bla reporter, beta-lactamase FRET ratio, 5 h; series mostly up to 76.8 µM.
The target in assay [16] is Retinoic acid receptor RXR-alpha (Homo sapiens) (UniProt P19793). In words: qHTS assay to identify small molecule agonists of the RXR signaling pathway (AID 1159527; calls by dose curve; also: nearly all actives have a fitted effect of over 35% in size). The conditions noted are these: HEK293T RXRa-UAS-bla, beta-lactamase ratio, 16 h; series mostly up to 76.8 µM. The essentials:
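16 hr incubation of compound-treated RXR-alpha-UAS-bla HEK 293T cells (2% charcoal-stripped FBS, 37 C) preceded a 2 hr room-temperature LiveBLAzer FRET substrate step and blue/green fluorescence measurement.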

Assay [17] concerns the target Peroxisome proliferator-activated receptor delta (Homo sapiens) (UniProt Q03181). In words: qHTS assay to identify small molecule agonists of the peroxisome proliferator-activated receptor delta (PPARd) signaling pathway (AID 743212; calls by dose curve). The conditions noted are these: HEK293H PPARd-UAS-bla, beta-lactamase FRET ratio, 17 h; series mostly up to 62.6 µM. The essentials: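 Beta-lactamase reporter read by fluorescence (LiveBLAzer B/G FRET, 2 h, room temperature). Test agents, in DMSO, incubated at 37 C with PPARd-bla HEK293H cells.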

For assay [18] the target is unchanged. In words: qHTS assay to identify small molecule antagonists of the peroxisome proliferator-activated receptor delta (PPARd) signaling pathway (AID 743215; active = well fitted inhibition curve with a large enough effect in the signal ratio in the repeat runs, not every such curve was filed as active; the % refers to the signal ratio;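 also: cells stimulated with agonist L165041 at 300 nM final during compound exposure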). The conditions noted are these: HEK293H PPARd-UAS-bla, beta-lactamase FRET ratio, antagonist, 17 h; series mostly up to 62 µM. The method, boiled down: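 Here, a reporter line (HEK293H, beta-lactamase under a UAS) measures PPARd signaling. Compounds are tested against agonist L165041 at 300 nM final concentration over 17 h at 37 C, with fluorescence read after substrate.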

Assay [19] deals with Vitamin D3 receptor (Homo sapiens) (UniProt P11473). In words: qHTS assay to identify small molecule agonists of the vitamin D receptor (VDR) signaling pathway (AID 743222; calls by dose curve). To be noted: HEK293T VDR-UAS-bla, beta-lactamase FRET ratio, 16 h; series mostly up to 63.5 µM. The method, boiled down: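 Tox21 cell reporter format: VDR-bla line, 16 h compound exposure in 5% CO2 at 37C, then fluorescence intensity after 2 h with LiveBLAzer B/G FRET substrate.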

SMILES strings stand for the structures. Results filed as inconclusive are left out. Calls of active or inactive are those of the source. Unless noted, calls follow the shape of the dose curve; as a rule, active = well fitted curve in the direction sought with a large enough effect in the repeat runs; inconclusive = weak or mixed curves; inactive = no such curve, though single readings can be large; an effect the other way counts as inactive or inconclusive.

Peroxisome proliferator-activated receptor delta (Homo sapiens), sequence (Q03181 whole entry, looked up): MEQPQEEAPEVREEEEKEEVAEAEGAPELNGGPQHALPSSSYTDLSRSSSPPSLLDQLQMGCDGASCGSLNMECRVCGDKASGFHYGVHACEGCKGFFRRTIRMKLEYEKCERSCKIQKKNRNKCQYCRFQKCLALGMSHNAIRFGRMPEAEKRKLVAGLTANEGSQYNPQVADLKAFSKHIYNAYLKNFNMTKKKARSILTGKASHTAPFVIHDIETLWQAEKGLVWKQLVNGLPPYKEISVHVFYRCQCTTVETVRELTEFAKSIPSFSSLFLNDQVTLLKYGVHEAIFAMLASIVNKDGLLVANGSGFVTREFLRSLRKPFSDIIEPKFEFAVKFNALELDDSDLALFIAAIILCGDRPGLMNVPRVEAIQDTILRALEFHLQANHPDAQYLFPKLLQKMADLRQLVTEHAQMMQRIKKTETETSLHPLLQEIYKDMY
Bile acid receptor (Homo sapiens), sequence (Q96RI1 whole entry, looked up): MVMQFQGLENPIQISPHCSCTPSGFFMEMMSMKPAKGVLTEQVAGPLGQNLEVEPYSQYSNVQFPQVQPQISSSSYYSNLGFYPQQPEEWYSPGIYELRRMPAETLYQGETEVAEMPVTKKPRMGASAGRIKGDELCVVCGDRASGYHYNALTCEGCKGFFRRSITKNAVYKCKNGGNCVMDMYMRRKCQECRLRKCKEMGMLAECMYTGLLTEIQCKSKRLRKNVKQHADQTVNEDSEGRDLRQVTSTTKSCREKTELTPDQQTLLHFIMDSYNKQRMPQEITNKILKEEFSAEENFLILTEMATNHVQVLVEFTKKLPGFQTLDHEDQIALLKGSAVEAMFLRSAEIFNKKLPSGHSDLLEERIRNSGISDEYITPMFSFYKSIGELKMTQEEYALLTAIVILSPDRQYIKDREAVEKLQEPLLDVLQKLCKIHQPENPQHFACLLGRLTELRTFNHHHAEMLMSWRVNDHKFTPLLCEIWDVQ
Vitamin D3 receptor (Homo sapiens), sequence (P11473 whole entry, looked up): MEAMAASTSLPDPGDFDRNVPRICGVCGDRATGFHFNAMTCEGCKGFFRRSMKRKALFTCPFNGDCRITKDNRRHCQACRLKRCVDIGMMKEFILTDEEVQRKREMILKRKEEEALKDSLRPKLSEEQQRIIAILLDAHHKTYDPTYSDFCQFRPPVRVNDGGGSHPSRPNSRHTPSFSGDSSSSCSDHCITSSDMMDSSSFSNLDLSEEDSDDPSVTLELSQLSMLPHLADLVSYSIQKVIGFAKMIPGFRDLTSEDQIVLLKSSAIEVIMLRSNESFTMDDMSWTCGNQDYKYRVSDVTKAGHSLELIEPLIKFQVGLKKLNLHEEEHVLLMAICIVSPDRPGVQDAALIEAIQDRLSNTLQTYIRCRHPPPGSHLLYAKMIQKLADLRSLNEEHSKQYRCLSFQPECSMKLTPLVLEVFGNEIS
Retinoic acid receptor RXR-alpha (Homo sapiens), sequence (P19793 whole entry, looked up): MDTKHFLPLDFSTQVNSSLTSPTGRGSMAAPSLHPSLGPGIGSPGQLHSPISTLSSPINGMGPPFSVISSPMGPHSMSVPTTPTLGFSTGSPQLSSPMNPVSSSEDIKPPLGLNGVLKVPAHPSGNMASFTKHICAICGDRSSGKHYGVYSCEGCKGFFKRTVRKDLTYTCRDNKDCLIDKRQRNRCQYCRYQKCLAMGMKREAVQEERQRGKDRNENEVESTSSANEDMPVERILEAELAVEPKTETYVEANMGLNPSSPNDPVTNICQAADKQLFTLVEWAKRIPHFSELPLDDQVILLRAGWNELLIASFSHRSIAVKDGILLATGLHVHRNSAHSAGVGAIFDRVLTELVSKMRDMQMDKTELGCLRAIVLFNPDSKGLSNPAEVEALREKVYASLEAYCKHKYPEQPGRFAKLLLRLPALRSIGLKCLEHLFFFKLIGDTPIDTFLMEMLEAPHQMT

In the case of `Nc1ccccc1C(=O)Oc1ccc2ccccc2c1`, the Potency result in assay [1], in assay [2], in [3], in assay [4], in assay [6] and in assay [7] was “inactive” throughout. Further, the Potency result in assay [8], in assay [9], in assay [10] and in [12] was “inactive” in each case. For the same molecule, in assay [5], the result was inactive. The Potency in assay [11] was 43.6 µM (active).

Regarding `COc1cc(N)c(Cl)cc1C(=O)NC1CN2CCC1CC2` (centres undefined), the Potency entry in [2], in assay [4], in assay [6], in assay [8], in [9] and in assay [11] was “inactive” in each case. The Potency entry in assay [13], in [12], in [14] and in assay [15] was “inactive” throughout. The outcome in [16] was inactive.

With `CC(C)CC(C)N` (centres undefined), the Potency entry in [1], in assay [17], in [18], in [4], in assay [6] and in [8] was “inactive” each time. Moreover, the Potency entry in [9], in assay [10], in [12], in assay [14] and in assay [15] was “inactive” each time.

Consider `COc1cccc(C(=O)CCN[C@@H](C)[C@H](O)c2ccccc2)c1`, for which the Potency result in [17], in assay [3], in assay [4], in assay [6], in assay [19] and in [9] was “inactive” throughout. The Potency entry in [10], in assay [13] and in assay [14] was “inactive” each time. Besides, the outcome in assay [5] was inactive. For the same molecule, in assay [8], the Potency is 33.5 µM (active).

In the case of `CC(=O)[O-].CC(=O)[O-].O.O.[Cd+2]`, the Potency in assay [1] is 0.765 µM (active); in assay [2] it was 19.2 µM (active); in assay [4], 1.53 µM (active); in assay [6], 1.21 µM (active); in assay [8] it was 1.21 µM (active); in assay [9], 15.3 µM (active). In addition, the Potency in [10] was 0.216 µM (active). For the same molecule, the Potency result in [13] is “inactive”.

Regarding `CC(=O)O[C@H]1CC[C@@]2(C)C(=CC[C@@H]3[C@@H]2CC[C@]2(C)C(=O)CC[C@@H]32)C1`, the Potency entry in assay [2], in assay [3], in assay [4], in assay [6], in assay [8] and in [9] was “inactive” throughout. The Potency result in [10] and in [13] was “inactive” in each case. Further, the Potency in [12] is 48.6 µM (active).

For `CC1(C)CN=C(NN=C(/C=C/c2ccc(C(F)(F)F)cc2)/C=C/c2ccc(C(F)(F)F)cc2)NC1`, the Potency in assay [1] is 7.76 µM (active); in assay [2] it was 6.92 µM (active); in assay [3] it was 19.5 µM (active); in [4] it was 11 µM (active); in assay [6] it was 15.5 µM (active); in assay [7], 13.8 µM (active). Besides, the Potency in assay [8] is 6.92 µM (active); in assay [9], 11 µM (active); in assay [11], 49 µM (active); in assay [13], 24.3 µM (active); in assay [12] it was 12.2 µM (active); in assay [14] it was 43.6 µM (active).

These data come from PubChem BioAssay (Tox21).
